# Shown are actives, neighbours in structure and some others; about 2.6% of the full set was active somewhere.
# CCT modulator: High-Throughput Screening for Modulators of Cytosolic Chaperonin Activity | purified chaperonin ATPase assay, HTRF ADP detection, 30 min | activity change, % (test concentration not listed), hits read low | hit rate 0.3% among 360,000; in the data active means activity change below about -30%; further: on the % scale 0 is the no-effect control and ±100 the full control effect
#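 Nucleotide hydrolysis assay: TRiC at 20–40 nM final (set by batch activity) with 10 uM ATP, 30 min at 37 °C, in presence of 76 uM compound. Detection by competitive ADP HTRF, 30 min ambient.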
# A549 viability: Nrf2 qHTS screen for inhibitors: counterscreen for cytotoxicity; Potency, µM (doses to about 46 µM), for the others: at the top dose activity change, negative = cytotoxicity, actives largely listed as inhibitors; A549 ARE-Fluc cells, CellTiter-Fluor viability, 18-24 h; hit rate 0.16% among 390,000; further: potency means the concentration at half of the fitted maximal effect; on the % scale 0 is the no-effect control and ±100 the full control effect
#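 A549 ARE-Fluc cells in 5% FBS OPTI-MEM, 5000 cells/well, rested 2 h then exposed to compounds in concentration-response for 18-24 h at 37 °C. Viability by CellTiter-Fluor fluorescence (Ex 405/Em 525) after 30 min; luciferase luminescence (BugLite, 15 min, RT) read afterwards.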
# TCR activator: Activators of T cell receptors: qHTS campaign | Potency, µM (top dose mostly 9.22 µM), for the others: top-dose activation of IL-2 secretion, most hits filed as activators | primary human leukocytes, anti-CD3, IL-2 HTRF, 48 h | 330,000 tested, under 10 active; further: % of control where 0% means no effect
#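 Human primary leukocytes + a-CD3 beads + cpd, 48 hr; IL-2 in supernatant by HTRF (ex 320nm / em 665nm). No co-stimulatory signal supplied.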
# Nrf2 ARE act: qHTS of Nrf2 Activators | AREc32 ARE-luciferase reporter (MCF7-derived line), luminescence, 24 h | Potency, µM (doses to about 46.1 µM), inactives show at the top dose activation, hits mostly activators | hit rate 0.31% among 410,000 | AID 624171, 2012; further: potency means the concentration at half of the fitted maximal effect; % of control where 0% means no effect; nearly all actives have a fitted effect of over 65% in size
#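 ARE-driven firefly luciferase activity in AREc32 cells measured after a 24 hr compound exposure at 37 deg C, using Steady-Glo reagent and a 30 min room-temperature hold.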
# Nrf2 inh: Nrf2 qHTS screen for inhibitors | A549 ARE-Fluc reporter, luciferase luminescence, 18-24 h | Potency, µM (highest dose often 46 µM), inactives show at the top dose activity change, negative = inhibition, actives largely listed as inhibitors | hit rate 2.1% among 360,000; further: potency means the concentration at half of the fitted maximal effect; on the % scale 0 is the no-effect control and ±100 the full control effect; nearly all actives have a fitted effect of over 60% in size
#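 Two sequential reads on A549 ARE_Fluc cells exposed to compound for 18-24 h: a CellTiter-Fluor fluorescence read for viability, then a luciferase luminescence read for Nrf2/ARE activity.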
# AT treatment: qHTS Assay for Identifying a Potential Treatment of Ataxia-Telangiectasia. F2112 A-T fibroblasts, KAP-1 phosphorylation AlphaLISA; neocarzinostatin DNA damage 30 min before lysis. Potency, µM (top dose mostly 57.5 µM), inactives show top-dose activation, hits mostly activators. hit rate 0.19% among 320,000; further: potency means the concentration at half of the fitted maximal effect; % of control where 0% means no effect; nearly all actives have a fitted effect of over 45% in size
#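 ATM-like activity read as KAP-1 phosphorylation via AlphaLISA donor/acceptor antibody pairs after lysis and 6 hr at 25C. Cells were ATM-null patient fibroblasts (F2112, hTERT), dosed 60 min, then exposed to the DSB inducer NCS for 30 min.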
# * hit, by the source's call; ? = inconclusive; nt = no result given; [ ] = another dose, or the depositor's remark. Unless noted, the call rests on the fitted dose curve; in most records, active means well fitted curve in the direction sought with a large enough effect; inconclusive means small, poorly fitted or top-dose-only effect, or another doubt; inactive means no such curve, though single readings can be large; an effect the other way counts as inactive or inconclusive.
SMILES,CCT modulator,A549 viability,TCR activator,Nrf2 ARE act,Nrf2 inh,AT treatment
COCCNC(=O)Cn1cc(S(=O)(=O)Cc2ccccc2Cl)c2ccccc21,nt,19.8%,nt,3.9%,?,nt
COc1ccccc1Cn1c(C2CC(=O)N(c3ccccc3OC)C2)nc2ccccc21 (stereo not given),nt,-5.0%,nt,4.0%,10.3µM*,nt
CCOC(=O)N1CCN(C(=O)COC(=O)CSc2ccc([N+](=O)[O-])cc2)CC1,0.4,5.8%,2.4%,0.2%,1.4%,1.8%
C(/C=C/c1ccccn1)=C\c1ccccc1,1.2,-8.2%,9.8%,12.6µM*,?,nt
C[C@H]1CN([C@@H](C)CO)C(=O)c2cccc(NC(=O)Nc3ccc(C(F)(F)F)cc3)c2O[C@@H]1CN(C)C(=O)Nc1ccc(F)cc1,0.8,?,10.4%,-5.6%,16.4µM*,-4.8%
N#Cc1ccc(C#Cc2ccc3oc4ccccc4c(=O)c3c2)cc1,-2.0,9.9%,-4.2%,-0.9%,-11.1%,2.5%
CC(=O)C1=C(O)C(=O)N(C)C1c1ccccc1[N+](=O)[O-] (stereo not given),0.5,4.1%,8.8%,4.2%,-7.5%,-5.9%
Cc1ccc(NS(=O)(=O)c2ccc(OCC(=O)Nc3cccc([N+](=O)[O-])c3)c(C)c2)cc1,-0.7,?,7.6%,3.3%,20.6µM*,-1.1%
NCCCCNc1ncnc2ccc(-c3ccc4c(c3)OCO4)cc12,nt,17.3%,nt,nt,0.0%,nt
CCOC(=O)Nc1sc(C(=O)N(CC)CC)c(C)c1C(=O)OCC,-1.8,-12.1%,2.5%,-0.6%,-15.2%,15.5%
Cc1nn(-c2ccccc2)c2c1C(c1ccc(O)c(O)c1)N1C(=N2)C(Nc2ccccc2)=Nc2ccccc21 (stereo not given),-2.1,-7.5%,-0.6%,0.5%,-2.2%,13.8%
CC(C)c1ccc(C2C3=C(CC(C)(C)CC3=O)NC3=C2C(=O)c2ccccc23)cc1 (stereo not given),-0.4,16.4µM*,4.7%,-0.1%,23.1µM*,2.9%
COC(=O)c1sccc1NC(=O)c1csc(C)c1,-1.9,?,6.2%,5.01µM*,nt,3.2%
CCCc1cc(C(=O)Nc2c(C)nn(Cc3ccc(Cl)c(Cl)c3)c2C)no1,nt,-14.8%,nt,3.8%,16.4µM*,nt
COCCN(C(=O)c1ccco1)c1nc(-c2ccc(OC)cc2)cs1,0.8,nt,nt,8.7%,nt,nt
CCOC(=O)N1CCC(NC(=O)c2ccc3c(c2)N=C(C)c2ccccc2S3)CC1,-0.1,-4.5%,9.3%,2.5%,20.6µM*,-1.0%
COc1cccc(CC(=O)Nc2ccc3nc(Nc4cccc(C(F)(F)F)c4)cc(C)c3c2)c1,nt,-27.7%,nt,-1.0%,?,nt
CC(=O)Oc1ccc(C(=O)O)cc1OC(C)=O,1.4,1.1%,5.9%,-0.6%,-8.0%,2.4%
CCn1c(C)nc2cc(-c3nc4n(n3)Cc3ccccc3-4)ccc21,2.6,-6.7%,4.9%,-4.5%,2.31µM*,-6.5%
Cc1ccc(C(=O)NCC(=O)OCC(=O)Nc2ncc(C(F)(F)F)cc2Cl)cc1,1.7,4.5%,0.8%[46.1 µM],-0.4%,1.9%,-5.7%
COc1ccc(CN=C(N)N=C(N)N)cc1Cl,1.1,-19.3%,-7.9%,-0.1%,16.4µM*,-0.4%
COCC(C)n1c(C)cc(C(=O)COc2ccc(N(C)S(=O)(=O)c3ccc(NC(C)=O)cc3)cc2)c1C (stereo not given),2.8,1.7%,6.0%,9.9%,-6.7%,7.2%
COc1ccc(C=C2SC(=S)NC2=O)c(OC)c1OC,0.3,14.6µM*,5.4%,22.0%,?,nt
Cc1ccc(NC(=O)Cn2c(=O)n(-c3ccccc3)c(=O)c3ccc(C(=O)NCc4ccc5c(c4)OCO5)cc32)c(C)c1,nt,-9.6%,nt,0.4%,7.31µM*,nt
Cc1ccc(S(=O)(=O)N2[C@@H](c3ccc(C(C)(C)C)cc3)C(C(=O)O)=CC[C@H]2c2ccc3c(c2)OCO3)cc1,-0.1,-21.2%,4.7%,0.9%,23.1µM*,15.7%
SMILES,CCT modulator,A549 viability,TCR activator,Nrf2 ARE act,Nrf2 inh,AT treatment
O=C(Nc1ccccc1C(=O)NC(Cc1ccccc1)C(=O)O)c1ccco1 (stereo not given),-1.4,17.1%,1.4%,2.0%,8.4%,-4.6%
COC(=O)C1(C(=O)OC)CCCCN(S(=O)(=O)c2ccc(C)cc2)CCC1,-1.6,nt,nt,3.8%,nt,nt
Cc1nn(Cc2ccccc2)c(C)c1C(=O)OCC(=O)c1cc(C)n(CC(F)(F)F)c1C,1.4,-8.5%,-49.7%,0.8%,16.4µM*,-0.2%
CCn1c(=NC(=O)CS(=O)(=O)c2ccc(F)cc2)sc2cccc(OC)c21,-2.4,-1.4%,3.4%,-0.4%,20.6µM*,-7.3%
COc1ccc(-n2c(=S)[nH]c3ccccc3c2=S)cc1,-0.4,-6.6%,1.3%,0.0%,?,2.82µM*
CC(C)CNc1nnnc2c1sc1nc(N3CCOCC3)c3c(c12)CC(C)(C)SC3,1.3,-16.6%,4.8%,0.2%,13µM*,-7.7%
CCOC(=O)c1ccc(-n2cnc3c(c2=N)C(c2cccc(OC)c2)c2c(ccc4ccccc24)O3)cc1 (stereo not given),nt,-1.2%,nt,nt,-0.8%,nt
O=C(O)/C=C/C(=O)c1c(-c2ccccc2)[nH]c2ccccc12,-2.1,1.6%,9.3%,10µM*,0.8%,5.3%
COc1ccc(-c2nnc(SCC(=O)Nc3ccccc3OC)o2)cc1,-3.7,1.8%[1.84 µM],-4.6%[46.1 µM],1.3%,?,0.6%
O=S(=O)(c1ccc2ccccc2c1)N1CCN(c2ccc(O)cc2)CC1,-0.2,-1.5%,nt,9.1%,10.3µM*,-7.4%
COc1ccc(-c2nnc(C3CCN(S(=O)(=O)c4cccc(Cl)c4)CC3)o2)cc1,nt,-0.1%,nt,4.8%,-2.6%,nt
CCOc1cc(/C=N/NC(=O)CSc2nncn2C)ccc1OCC(N)=O,-3.7,2.2%,8.7%,-0.6%,1.6%,-9.1%
CCc1ccc(-n2nnc(-c3nsc(NC(=O)c4ccccc4Cl)n3)c2C)cc1,nt,-4.5%,nt,4.8%,18.4µM*,nt
Brc1ccccc1OCCCCn1cnc2ccccc21,3.4,-22.3%,5.7%,5.6%,7.31µM*,5.4%
Cc1cccc(-n2nnc3c(=O)n(Cc4ccccn4)cnc32)c1,-1.0,-25.6%,-2.1%,1.9%,-4.6%,-1.2%
CC(=O)c1c(C)[nH]c(C(=O)OCC(=O)Nc2cc(C)on2)c1C,-1.0,-6.5%,nt,2.8%,?,2.0%
CCc1ccc(S(=O)(=O)/N=C2\C=C(Nc3ccc(O)cc3)C(=O)c3ccccc32)cc1,-0.2,11.6µM*,3.6%,-2.1%,8.2µM*,-2.6%
CCOc1ccc(S(=O)(=O)Nc2cccc(OC)c2)c2cccnc12,nt,-17.1%,nt,6.6%,14.6µM*,nt
CCN(CC)c1ccc2cc(NC(=O)CCC(=O)O)c(=O)oc2c1,-0.2,?,-10.4%,-2.4%,11.6µM*,?
O=C(Nc1cc(Br)ccc1O)c1cnn2c(C(F)F)cc(C3CC3)nc12,-3.0,7.9%,nt,2.51µM*,-6.4%,6.9%

# Source: PubChem (National Center for Advancing Translational Sciences (NCATS))
